# Records with an inconclusive call do not appear. A number with no mark means an inactive call. The source made the active and inactive calls. Calls come from the whole dose curve; as a rule, active = well fitted inhibition curve with a large enough effect in the signal ratio, with a control signal flat (not every such curve was filed as active); inconclusive = small, poorly fitted or top-dose-only effect, or effect the other way, or a change in a side signal; inactive = no such curve, though single readings can be large or run the other way; the % refers to the signal ratio.
# Target: Peroxisome proliferator-activated receptor delta (Homo sapiens) (UniProt Q03181)
# Sequence (Q03181 whole entry, looked up): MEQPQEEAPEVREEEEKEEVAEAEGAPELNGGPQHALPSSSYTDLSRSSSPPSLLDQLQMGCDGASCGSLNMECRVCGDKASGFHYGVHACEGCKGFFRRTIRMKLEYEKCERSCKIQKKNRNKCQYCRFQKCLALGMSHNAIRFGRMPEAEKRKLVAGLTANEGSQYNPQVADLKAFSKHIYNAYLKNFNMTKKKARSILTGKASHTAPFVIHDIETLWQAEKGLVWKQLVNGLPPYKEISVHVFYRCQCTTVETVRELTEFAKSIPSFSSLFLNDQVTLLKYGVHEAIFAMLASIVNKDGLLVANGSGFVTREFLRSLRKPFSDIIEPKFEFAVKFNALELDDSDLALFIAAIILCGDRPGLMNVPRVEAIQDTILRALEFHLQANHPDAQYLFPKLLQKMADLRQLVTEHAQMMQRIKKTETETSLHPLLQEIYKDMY
# Experiment: qHTS assay for small molecule antagonists of peroxisome proliferator-activated receptor delta signaling (AID 588535)
# Conditions: HEK293T PPARd-UAS-bla, beta-lactamase FRET ratio, 18 h; series mostly up to 76.7 µM; activity change, negative = inhibition: at the top concentration
# From the text: NIH Chemical Genomics Center [NCGC] U.S. Environmental Protection Agency [EPA] National Institutes of Environmental Health Sciences [NIEHS] National Toxicology Program [NTP] NCGC Assay Overview The Peroxisome proliferator-activated receptors (PPARs) are lipid-activated transcription factors of the nuclear receptor superfamily with three distinct subtypes namely PPAR alpha, PPAR delta (also called PPAR beta) and PPAR gamma. All these subtypes heterodimerizes with Retinoid X receptor (RXR) and have different physiological functions. […] This role of PPAR delta implicates the potential use of its ligands in the treatment of metabolic disorders.
# NCGC Assay Protocol Summary Using a beta-lactamase reporter-gene under control Peroxisome Proliferator-Activated Receptor delta (PPAR-delta) response element, a cell-based assay [GeneBLAzer (PPAR-delta-UAS-bla assay developed by Invitrogen] was used to measure PPAR-delta ligands signaling. GeneBLAzer PPAR-delta-UAS-bla HEK293T cells were used with assay medium containing 2% charcoal/dextran FBS. The assay was performed in clear bottom black Greiner 1536-well plates. Library compounds were measured for their ability to inhibit the reporter gene activity. Compounds were screened in a titration series in 1536-well format. The fluorescence intensity (405 nm excitation, 460/530 nm emission) was measured using an EnVision plate reader. […] Concentration-response titration points for each compound were fitted to the Hill equation yielding concentrations of half-maximal inhibition (IC50) and maximal response (efficacy) values. qHTS protocol for PPAR-delta beta-lactamase assay in antagonist mode [Step] [Parameter] [Value] [Description] 1. Reagent; 5 uL; 4000 cells/well 2. Incubation; 37 C for 5 hrs 3. Compounds; 23 nL; 0.59 nM to 92 uM 4. […] Incubation; 37 C for 18 hrs 7. Detection reagent; 1 uL of CCF4-dye 8. Incubation; RT for 2 hrs 9. Detection; Fluorescence; Envision plate reader
Compound,"activity change, negative = inhibition",outcome
CCN(CC)C(=O)c1cccc(C)c1,-7.67%,
COc1ccc(O)cc1,-25.3%,
CCCCCCCC(=O)OCC(COC(=O)CCCCCCC)OC(=O)CCCCCCC,-13%,
CC(=O)NS(=O)(=O)c1ccc(N)cc1,-6.21%,
FC(F)(F)C(Cl)Br (stereo not drawn),-29.1%,
Cc1ccc(C(C)C)c(O)c1,10.7%,
COC(=O)c1ccc(O)cc1,-10%,
Cc1cc(O)cc(C)c1Cl,-0.0555%,
Nc1ccc(S(=O)(=O)c2ccc(N)cc2)cc1,,inactive
Cc1cc(C)nc(NS(=O)(=O)c2ccc(N)cc2)n1,,inactive
Cc1c(N(C)C)c(=O)n(-c2ccccc2)n1C,21.3%,
CC(C)=CCC/C(C)=C/CO,-10.1%,
CCCCCCCCCCCCCCCCCCO,1.76%,
O=C(c1ccccc1)C(O)c1ccccc1 (stereo not drawn),,inactive
C=CCNC(N)=S,-23.9%,
CCCCCC(N)=O,-23.9%,
O=C(O)CCCCC1CCSS1 (stereo not drawn),17.4%,
Cc1c(C(=O)NCCO)[n+](=O)c2ccccc2n1[O-],-1.04%,
CC(=O)OCC(COC(C)=O)OC(C)=O,,inactive
O=C1C(c2[nH]c3ccccc3c2O)=Nc2ccccc21,8.48%,
CC1CC(OC(=O)c2ccccc2O)CC(C)(C)C1 (stereo not drawn),6.87%,
CC(=O)Nc1ccccc1,-10.6%,
CCCC(O)C(CC)CO (stereo not drawn),-6.1%,

# Reference: PubChem BioAssay (NCATS)
